According to PubChem BioAssay AID686978 (National Center for Advancing Translational Sciences (NCATS), 2013):
Hit rate of the full screen: of about 420,000 compounds, about 64,000 (15%) were called active. Another 27% or so got no clear call; they are omitted. Calls follow the shape of the dose curve; as a rule, active = well fitted inhibition curve with a large enough effect; inconclusive = small, poorly fitted or top-dose-only effect; inactive = flat fitted curve, though single readings scatter. A selection follows. Peptide text beside a SMILES is read from it.

Assay: qHTS for Inhibitors of human tyrosyl-DNA phosphodiesterase 1 (TDP1): qHTS in cells in absence of CPT; also: nearly all actives have a fitted effect of over 55% in size
Details: DT40 Tdp1-/- hTDP1 cells, no CPT, ATP luminescence, 48 h; activity change, negative = growth inhibition: at 46.2 µM (top of the series)
Summary of the method: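 Readout: luminescence from CellTiter-Glo after 30 min in the dark at RT. Cells: DT40 Tdp1-/- with stable hTDP1, 400/well. Exposure: compounds alone, ≥48 hr, 37 °C.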
% is scaled to controls: 0 for no effect and ±100 for the full control effect; potency is read from the fitted curve at half-maximal effect.

**Q.** With `CCOC(=O)c1ccc2[nH]c3c(c2c1)CCCC3NC=O` (centres undefined) as the compound, how does the “activity change, negative = growth inhibition” value read?
**A.** Its value is -16.5% (inactive).

**Q.** For `COc1ccc(-c2[nH]c3c(c2-c2c(-n4cccc4)n(C)c(=O)n(C)c2=O)c(=O)n(C)c(=O)n3C)cc1`, which “activity change, negative = growth inhibition” value is on record?
**A.** Its value is -7.33% (inactive).

**Q.** Which “activity change, negative = growth inhibition” value does the source give for `O=C(CN1CCN(S(=O)(=O)c2ccc(F)cc2)CC1)NC1CC1` here?
**A.** The value was 6.75% (inactive).

**Q.** With `COc1ccc(C2Nc3ccc(NC(=O)COC(C)=O)cc3C(=O)N2Cc2ccccc2)cc1COc1ccc(NC(C)=O)cc1` (centres undefined) as the compound, how does the Potency read?
**A.** Its Potency is 12.6 µM (active).

**Q.** Which “activity change, negative = growth inhibition” value does the source give for `Fc1ccc(-c2ccc(-c3nn4c(-c5ccco5)nnc4s3)o2)cc1` here?
**A.** The value was -28.6% (inactive).

**Q.** For `CCC(C)(C)NC(=O)C(c1ccc(O)cc1)N(C(=O)Cn1nnc2ccccc21)c1ccc(NC(C)=O)cc1` (centres undefined), which “activity change, negative = growth inhibition” value is on record?
**A.** Its value is 3.11% (inactive).

**Q.** For `CCCc1nc(-c2ccccc2O)n(-c2ccccc2)n1`, which “activity change, negative = growth inhibition” value is on record?
**A.** The value was -28.1% (inactive).

**Q.** With `CC(=O)Nc1ccc(-c2ccnc3c2CC(C(=O)NC(C)C)O3)cc1` (centres undefined) as the compound, how does the “activity change, negative = growth inhibition” value read?
**A.** The value was -21.1% (inactive).

**Q.** Which “activity change, negative = growth inhibition” value does the source give for `CC1Cc2cc(/C(O)=C3\C(=O)C(=O)N(CCN4CCOCC4)C3c3ccccc3F)ccc2O1` (centres undefined) here?
**A.** The value was 1.69% (inactive).

**Q.** Which “activity change, negative = growth inhibition” value does the source give for `O=C(OCC(=O)N1CCCC1)c1ccc(Cl)nc1` here?
**A.** The value was 0.594% (inactive).

**Q.** For `Cc1ccc(N(Cc2cc(=O)[nH]c3ccccc23)C(=O)CCl)cc1`, which Potency is on record?
**A.** The Potency was 2.31 µM (active).

**Q.** Which “activity change, negative = growth inhibition” value does the source give for `CCOC(=O)N1CCN(S(=O)(=O)c2ccc3c(c2)C(C)C(=O)N3)CC1` (centres undefined) here?
**A.** Its value is 0.632% (inactive).

**Q.** With `Cc1ccc(C(=O)Nc2ccccc2C(=O)NC2CCCCC2)cc1S(=O)(=O)N1CCOCC1` as the compound, how does the Potency read?
**A.** Its Potency is 18.4 µM (active).

**Q.** For `O=C(Nc1ccc(F)cc1)C(CCc1ccccc1)N1CCN(CC(=O)N2CCCC2)CC1` (centres undefined), which “activity change, negative = growth inhibition” value is on record?
**A.** Its value is -24.4% (inactive).

**Q.** With `CCN(CC)CCN1C(=O)C2C(C(=O)Nc3ccc(Br)cc3)C3C=CC2(O3)C1C(=O)NC1CCCCC1` (centres undefined) as the compound, how does the “activity change, negative = growth inhibition” value read?
**A.** Its value is 4.87% (inactive).

**Q.** For `S=C(NCc1ccco1)NCc1ccccc1Cl`, which “activity change, negative = growth inhibition” value is on record?
**A.** The value was 13.1% (inactive).

**Q.** With `CCCC(CCC(=O)OC)(C(=O)OCC)c1csc(N)n1` (centres undefined) as the compound, how does the “activity change, negative = growth inhibition” value read?
**A.** Its value is -2.44% (inactive).

**Q.** With `CC1(C)Cc2ccccc2-c2c[nH]c(=O)n21` as the compound, how does the “activity change, negative = growth inhibition” value read?
**A.** The value was -10.5% (inactive).

**Q.** With `CC(=O)NC(C(=O)NCC(N)=O)C(C)C` (centres undefined) (HELM PEPTIDE1{[ac].[CC(C)C(N[*:1])C(=O)[*:2]].G.[am]}$$$$V2.0) as the compound, how does the “activity change, negative = growth inhibition” value read?
**A.** Its value is -3.83% (inactive).

**Q.** Which Potency does the source give for `CCCc1nc2scc(-c3ccc(C)cc3)c2c(=O)n1N` here?
**A.** The Potency was 18.4 µM (active).

**Q.** With `Cc1oc2nc(SCC(=O)NCc3cccnc3)nc(N)c2c1C` as the compound, how does the “activity change, negative = growth inhibition” value read?
**A.** The value was 0.424% (inactive).

**Q.** With `CC(=O)c1ccc(Oc2cc(C)nc(-n3nc(C)cc3C)n2)cc1` as the compound, how does the Potency read?
**A.** Its Potency is 0.58 µM (active).

**Q.** With `COc1ccc(S(=O)(=O)N2CCOCC2)cc1C(=O)NC1CCCCC1` as the compound, how does the “activity change, negative = growth inhibition” value read?
**A.** Its value is -6.05% (inactive).

**Q.** With `Cc1c(Nc2cc(N3CCCC(C)C3)c3nonc3c2[N+](=O)[O-])c(=O)n(-c2ccccc2)n1C` (centres undefined) as the compound, how does the “activity change, negative = growth inhibition” value read?
**A.** Its value is 10.8% (inactive).

**Q.** With `CC(=O)c1cccc(NC(=O)N2CCCC2C(=O)NCCc2ccccc2)c1` (centres undefined) as the compound, how does the “activity change, negative = growth inhibition” value read?
**A.** The value was 0.243% (inactive).

**Q.** Which “activity change, negative = growth inhibition” value does the source give for `CCCn1nc(NS(=O)(=O)c2ccc(F)cc2)c2cc3ccccc3nc21` here?
**A.** The value was 16.6% (inactive).

**Q.** Which “activity change, negative = growth inhibition” value does the source give for `Cc1nn(C)c(C)c1C(C)NC(=O)c1ccc(OC2CCN(Cc3ccccn3)CC2)cc1` (centres undefined) here?
**A.** The value was -8.27% (inactive).

**Q.** Which “activity change, negative = growth inhibition” value does the source give for `O=C(NCc1ccco1)c1ccc(CS(=O)(=O)Cc2ccc(F)cc2)o1` here?
**A.** The value was -24.8% (inactive).

**Q.** With `CCN(CC)C(=O)CSc1nnc(-c2cccc(OC)c2)o1` as the compound, how does the “activity change, negative = growth inhibition” value read?
**A.** Its value is -15.7% (inactive).

**Q.** With `CS(=O)(=O)N1CCN(CC(=O)NC2CCCC2)CC1` as the compound, how does the “activity change, negative = growth inhibition” value read?
**A.** Its value is -27.4% (inactive).

**Q.** Which “activity change, negative = growth inhibition” value does the source give for `CCOC(=O)c1cccc(NS(=O)(=O)c2cn(C)c(C)n2)c1` here?
**A.** Its value is -22.6% (inactive).

**Q.** Which “activity change, negative = growth inhibition” value does the source give for `CCC(=O)N1CCc2cc(S(=O)(=O)NC(Cc3ccccc3)C(=O)NCc3ccc(C)cc3)ccc21` (centres undefined) here?
**A.** Its value is 1.68% (inactive).

**Q.** Which Potency does the source give for `CC(C)(C)C1CCC(C(=O)NCC(c2cccs2)N2CCOCC2)CC1` (centres undefined) here?
**A.** The Potency was 8.2 µM (active).

**Q.** Which “activity change, negative = growth inhibition” value does the source give for `CCC(=O)Nc1cc(C(F)(F)F)ccc1N1CCCC1` here?
**A.** Its value is -2.98% (inactive).

**Q.** With `COc1ccc(NS(=O)(=O)c2cc(NC(=O)C3CCCCC3)ccc2N2CCOCC2)cc1` as the compound, how does the Potency read?
**A.** Its Potency is 13 µM (active).

**Q.** With `COc1ccc(CNC(=O)COC(=O)c2sccc2C)cc1OC` as the compound, how does the “activity change, negative = growth inhibition” value read?
**A.** The value was -4.33% (inactive).

**Q.** Which “activity change, negative = growth inhibition” value does the source give for `COc1ccc(OC)c(S(=O)(=O)N2CCCC(C(=O)N3CCC(C(N)=O)CC3)C2)c1` (centres undefined) here?
**A.** Its value is 0.564% (inactive).

**Q.** For `CC(NC(=O)C1CCC(CNc2c(N3CCOCC3)c(=O)c2=O)CC1)c1ccccc1` (centres undefined), which “activity change, negative = growth inhibition” value is on record?
**A.** Its value is -4.93% (inactive).

**Q.** With `OCCC1CN(Cc2ccc3nsnc3c2)CCN1C1CCCC1` (centres undefined) as the compound, how does the “activity change, negative = growth inhibition” value read?
**A.** The value was 14.4% (inactive).

**Q.** For `COc1cc2c(cc1OC)CN(C(=O)c1cc(=O)c3ccccc3o1)CC2`, which Potency is on record?
**A.** The Potency was 3.26 µM (active).

**Q.** For `O=C(NCc1ccncc1)C(=O)NCC1OCCN1S(=O)(=O)c1ccc(Br)cc1` (centres undefined), which “activity change, negative = growth inhibition” value is on record?
**A.** The value was -29.5% (inactive).

**Q.** Which “activity change, negative = growth inhibition” value does the source give for `CCOP1(=O)C=C(C(C)(C)C)OC1c1ccc(F)cc1` (centres undefined) here?
**A.** Its value is -5.51% (inactive).

**Q.** With `COc1ccccc1CC1(C)C(=O)Nc2ccc(OC(F)(F)F)cc21` (centres undefined) as the compound, how does the “activity change, negative = growth inhibition” value read?
**A.** Its value is -55.2% (inactive).

**Q.** For `CC(C)C[C@@H](COCc1ccc(Cl)cc1)N1CCN(C(=O)c2ccc(Cl)cc2Cl)CCC1=O`, which Potency is on record?
**A.** The Potency was 16.4 µM (active).

**Q.** With `Cc1ccc(OCC(=O)N/N=C\c2ccco2)c(C)c1` as the compound, how does the “activity change, negative = growth inhibition” value read?
**A.** The value was -9.09% (inactive).

**Q.** Which Potency does the source give for `CCCCCNC(=O)C(c1ccc(OC)cc1)n1c(=O)c(-c2ccccc2)nc2ccccc21` (centres undefined) here?
**A.** Its Potency is 20.6 µM (active).

**Q.** For `Cc1ccccc1NC(=O)Cc1nc(COC(=O)CNC(=O)c2ccc(Cl)cc2Cl)cs1`, which “activity change, negative = growth inhibition” value is on record?
**A.** Its value is -25.5% (inactive).

**Q.** Which Potency does the source give for `CCCC[C@@H]1CN=C(N)N1CCc1cc(C(F)(F)F)cc(C(F)(F)F)c1` here?
**A.** The Potency was 1.3 µM (active).

**Q.** With `CC(C)c1c(C(=O)N/N=C/c2ccc(-c3ccccc3)cc2)nnn1-c1nonc1N` as the compound, how does the “activity change, negative = growth inhibition” value read?
**A.** Its value is 1.96% (inactive).

**Q.** For `CC(C)CN(C(=O)CN1CCN(S(=O)(=O)c2ccccc2)CC1)c1c(N)n(CC(C)C)c(=O)[nH]c1=O`, which “activity change, negative = growth inhibition” value is on record?
**A.** The value was 8.28% (inactive).

**Q.** Which Potency does the source give for `CN1c2ccc(Cl)cc2-c2nc(SCC(=O)Nc3cc(F)ccc3F)ncc2S1(=O)=O` here?
**A.** Its Potency is 23.1 µM (active).

**Q.** For `CCC(=O)Nc1ccc(C(=O)CSc2nnc(CNc3ccc(Cl)cc3)o2)cc1OC`, which Potency is on record?
**A.** Its Potency is 12.6 µM (active).

**Q.** For `C=Cn1cc[n+](CC(=O)c2ccc(OC)c(OC)c2)c1`, which “activity change, negative = growth inhibition” value is on record?
**A.** Its value is 1.29% (inactive).

**Q.** For `CCN(CC)CCn1c2c(c(SCC(=O)Nc3nc4ccccc4s3)nc1=O)CCCC2`, which “activity change, negative = growth inhibition” value is on record?
**A.** Its value is -54.2% (inactive).

**Q.** With `Cc1nn(-c2ccccc2)c(NC(=O)c2cccs2)c(-c2ccc(Cl)cc2)c1=O` as the compound, how does the “activity change, negative = growth inhibition” value read?
**A.** Its value is -7.27% (inactive).

**Q.** For `O=C1[C@@H]2C(c3cccnc3)=NO[C@@H]2C(=O)N1c1ccc(Cl)cc1Cl`, which “activity change, negative = growth inhibition” value is on record?
**A.** Its value is -44.3% (inactive).

**Q.** Which “activity change, negative = growth inhibition” value does the source give for `O=C(COC(=O)c1ncc(Cl)c(Cl)c1Cl)NCc1cccs1` here?
**A.** The value was 9.23% (inactive).

**Q.** For `Cc1nc(N2CCOCC2)sc1C(=O)NN`, which “activity change, negative = growth inhibition” value is on record?
**A.** Its value is -0.716% (inactive).

**Q.** With `O=S(=O)(c1ccccc1)c1nc(-c2ccccc2)oc1NCCCN1CCOCC1` as the compound, how does the “activity change, negative = growth inhibition” value read?
**A.** Its value is -16.3% (inactive).

**Q.** Which “activity change, negative = growth inhibition” value does the source give for `c1ccc(-c2ccnc3nc(-n4cccc4)nn23)cc1` here?
**A.** Its value is -27.3% (inactive).

**Q.** With `CC(=O)c1cccc(NC(=O)c2nc(-c3ccccc3)n(-c3cccc(C)c3)n2)c1` as the compound, how does the Potency read?
**A.** The Potency was 10.3 µM (active).

**Q.** For `CCCc1cc(=O)n2[nH]c(NCc3ccc(CC)cc3)nc2n1`, which “activity change, negative = growth inhibition” value is on record?
**A.** The value was -4.36% (inactive).

**Q.** Which “activity change, negative = growth inhibition” value does the source give for `COc1ccc(S(=O)(=O)Nc2c(C)n(C)n(-c3ccccc3)c2=O)cc1` here?
**A.** The value was -0.229% (inactive).

**Q.** Which “activity change, negative = growth inhibition” value does the source give for `CCNC(=O)NC(=O)C(C)OC(=O)C1CCN(S(=O)(=O)c2ccccc2F)CC1` (centres undefined) here?
**A.** Its value is -0.61% (inactive).
